Sampled rows, rich in hits. Any-hit rate of the full collection: about 5.7%.
HT1080 IDH1KD tx = qHTS for induction of synthetic lethality in tumor cells producing 2HG: qHTS for the HT-1080-IDH1KD cell line; HT-1080 IDH1 knockdown viability, ATP luminescence, 48 h; Potency, µM (highest dose often 46.1 µM), for inactives: at the top dose activity, negative = toxicity, usual class: cytotoxic; actives 2% (n = 360,000);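 note: 0% = DMSO wells and -100% = cell-free medium wells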
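HT-1080-IDH1KD cells (IDH1 knocked down), 750/well in RPMI with 5% FBS, treated with compound 48 h at 37 degrees C. Viability by CellTiter-Glo luminescence, normalised to DMSO and no-cell wells; concentration-response curves classed.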
HT1080NT lethal = qHTS for induction of synthetic lethality in tumor cells producing 2HG: qHTS for the HT-1080-NT fibrosarcoma cell line; HT-1080-NT fibrosarcoma viability, CellTiter-Glo ATP luminescence, 48 h; Potency, µM (doses to about 46.1 µM), for the others: top-dose activity, negative = less viability, actives largely listed as cytotoxic; actives 1.6% (n = 360,000); AID 686970, 2013;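 note: NT is the 2HG producing partner of a matched IDH1 knockdown line; 0% = DMSO-treated cells and -100% = media-only wells without cells; nearly all actives have a fitted effect of over 55% in size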
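HT-1080-NT fibrosarcoma cells (2HG-overproducing), 750 cells/well in RPMI with 5% FBS, dosed after 2 h and incubated 48 h at 37C. CellTiter-Glo luminescence normalized to DMSO and no-cell wells; concentration-response curves fitted and classed.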
KB-V1 MDR tox = qHTS assay for MDR1-selective chemotherapeutics: Primary screen using the drug-selected MDR subline cells KB-V1; KB-V1 MDR cells viability, CellTiter-Glo, 72 h; Potency, µM (highest dose often 46.1 µM), hits mostly cytotoxic; actives 3.4% (n = 400,000); AID 1347076, 2019; note: nearly all actives have a fitted effect of over 60% in size
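Cells of the MDR subline KB-V1 are plated, dosed with compound at multiple concentrations, and incubated 72 h at 37 degrees C; CellTiter-Glo is then added and luminescence read after 10 min.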
KB-3-1 cytotox = qHTS assay for MDR1-selective chemotherapeutics: Primary screen using the parental adenocarcinoma cell KB-3-1 | KB-3-1 viability, CellTiter-Glo ATP luminescence, 72 h | Potency, µM (top dose mostly 46.1 µM), most hits filed as cytotoxic | actives 1.4% (n = 400,000) | AID 1347075, 2019; note: nearly all actives have a fitted effect of over 60% in size
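Viability of parental KB-3-1 cells, measured by CellTiter-Glo luminescence, followed a 72 h incubation at 37 °C with pinned compounds in phenol-red-free DMEM containing 10% FBS.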
Starred values were filed as active, the others as inactive; i = inactive; ? = inconclusive; nt = not tested or not shown; ! = not confirmed by another sample; [ ] = dose if it differs, or a comment. Calls come from the whole dose curve; as a rule, active = well fitted curve in the direction sought with a large enough effect; inconclusive = small, poorly fitted or top-dose-only effect, or another doubt; inactive = no such curve, though single readings can be large; an effect the other way counts as inactive or inconclusive. Unless noted, % is set by controls: 0 for no effect and ±100 for the full control effect; potency is the fitted concentration of half-maximal effect.

SMILES	HT1080 IDH1KD tx	HT1080NT lethal	KB-V1 MDR tox	KB-3-1 cytotox
Cc1occc1C(=O)N1CCN(c2ccc(Cl)c(Cl)c2)CC1	-16.7%	-0.4%	23.1µM*	i
CCOc1ccc(CCNC(=O)CN2CCN(Cc3ccc(Cl)cc3)C2=O)cc1OCC	nt	nt	i	i
COc1ccc(-n2nc([N+](=O)[O-])c(=NCc3ccco3)n2O)cc1	3.6%	9.0%	i	i
COc1ccc(Br)cc1CN1C(=O)c2ccccc2C1C(=O)NC1CCCCCC1 (configuration not stated)	nt	nt	i	i
CCc1nn(CCCC(=O)NCc2ccc(OC(C)C)cc2)c(=O)c2cc3occc3n12	10.3µM*	11.6µM*	?	7.31µM*
CN(C)S(=O)(=O)c1cccc(-c2nn(-c3ccccc3)cc2/C=C2\SC(=S)NC2=O)c1	10.3µM*	?	?	?
O=C(NCC1CCCO1)c1ccccc1OCc1ccc(F)cc1 (configuration not stated)	2.0%	4.2%	?	i
Cc1cccc(NC(=O)CSc2nc3ccccc3nc2N2CCC(C)CC2)c1	nt	nt	?	i
CCC(=O)N1CCc2cc(S(=O)(=O)NC(CC(C)C)C(=O)N3CCc4ccccc43)ccc21 (configuration not stated)	1.7%	-15.9%	13µM*	i
C=CCn1c(SCc2nc3ccccc3[nH]2)nnc1-c1ccc(OC)cc1	-0.2%	6.6%	4.61µM*	i
Cc1ccc(Nc2nc(CSc3nnnn3-c3ccccc3)cs2)cc1	-28.9%	-26.7%	14.6µM*	?
Cc1ccccc1-c1nc2c(s1)CCc1onc(-c3ccc(Cl)cc3)c1-2	6.1%	13.9%	i	i
Cc1cc(C(=O)COC(=O)c2cnccn2)c(C)n1-c1ccc(Br)cc1	-7.0%	8.0%	14.6µM*	?
O=C(NCCc1ccccc1)c1ccc2nc(-c3ccco3)c(-c3ccco3)nc2c1	-0.6%	3.9%	?	?
COc1ccc(CCNC(=O)COc2ccc(S(=O)(=O)NC3CCCCC3)cc2Cl)cc1OC	-18.9%	-15.7%	10.3µM*	?
COc1cc(NC(=O)CN2CCCN(Cc3cccc(F)c3)S2(=O)=O)cc(OC)c1	nt	nt	i	i
COc1cc(C(=O)N/N=C(\C)Cc2ccccc2)cc(OC)c1OC	1.03µM*	1.16µM*	i	i
CCOC(=O)C1=C(C)NC(C)=C(C(=O)OCC)C1c1cccc([N+](=O)[O-])c1	-29.4%	-2.2%	?	i
Cc1ccc(/C=C2\SC(N3CCCCC3)=NC2=O)cc1	-9.3%	-10.2%	i	i
COc1ccc(CNC(=O)C2CC(c3cc(C(F)(F)F)cc(C(F)(F)F)c3)=NO2)cc1 (configuration not stated)	8.5%	9.5%	?	?
O=C(NNC1=C(C(=O)C(F)(F)F)CCC1)c1ccc(Br)cc1	10µM*	?	i	i
CCCCCCCCN1C(=O)[C@H](CC(=O)NCc2cccs2)C[C@@]2(C(=O)OC)CCCCC=C12	?	?	20.6µM*	?
CC(C)(C)c1csc(NNC(=O)c2ccc(Br)cc2)n1	9.2µM*	?	?	?
O=C(Cn1cc(S(=O)(=O)N2CCN(c3ccccc3F)CC2)c2ccccc2c1=O)Nc1cccc(C(F)(F)F)c1	nt	nt	i	i
COC1=CC(=O)c2c(ccc3ncnc(N)c23)C1=O	2.91µM*	4.11µM*	1.84µM*	2.06µM*
SMILES	HT1080 IDH1KD tx	HT1080NT lethal	KB-V1 MDR tox	KB-3-1 cytotox
O=C(CCc1ccccc1)NC(NC(=S)Nc1ccc(Cl)cc1)C(Cl)(Cl)Cl (configuration not stated)	?	?	i	18.4µM*
COC(=O)c1c(C)cccc1C1CN=NC12Cc1ccccc1C2=O (configuration not stated)	-1.8%	0.3%	20.6µM*	i
CCOCC(=O)NC1CCc2cc(OC)c(OC)c(OC)c2-c2ccc(SC)c(=O)cc21 (configuration not stated)	?	0.0116µM*	?	0.0058µM*
Cc1cc(C)c(NC(=O)c2cc(C)nc3c2c(C)nn3-c2cccc(F)c2)c(C)c1	nt	nt	?	i
COc1ccc(N/N=C(/N=Nc2nc(C)cc(=O)[nH]2)c2ccccc2)cc1	3.66µM*	?	?	6.51µM*
N=c1c2c(-c3ccccc3)c(-c3ccccc3)n(Cc3ccccc3)c2ncn1CCCn1ccnc1	23.1µM*	23.1µM*	?	?
O=C(Nc1cccc([N+](=O)[O-])c1)c1cc2ccccc2cc1O	3.66µM*	3.66µM*	?	13µM*
CCN(CC)S(=O)(=O)c1ccc(C(=O)Nc2nc3c(Cl)cc(Cl)cc3s2)cc1	nt	nt	i	20.6µM*
Cc1ccc(NC(=O)CSc2nnc(-c3cnccn3)n2Cc2ccco2)cc1	-2.3%	3.7%	7.31µM*	i
OC1(c2ccccc2)CCN(Cc2ccccc2)C2CCCCC21 (configuration not stated)	-11.1%	-12.6%	23.1µM*	i
Cc1ccc(-n2ncc(C(=O)Nc3ccc4c(c3)OCO4)c2C2CCN(C(=O)OC(C)(C)C)CC2)c(C)c1	nt	nt	i	i
Cc1ccc(S(=O)(=O)c2nc(S(=O)(=O)c3ccccc3)sc2N2CCN(CCO)CC2)cc1	-8.2%	?	?	20.6µM*
CCCN(CCC)C(=O)Cn1c(=O)n(-c2ccc(C)c(C)c2)c(=O)c2c3c(sc21)CCCCC3	nt	nt	i	i
Cc1noc(NS(=O)(=O)c2ccc(N/C=C\C(=O)c3ccc4c(c3)OCO4)cc2)c1C	10µM*	-1.5%	i	i
CN(C(=O)CCN1C(=O)c2ccccc2C1=O)C1CCCCC1	14.7%	-1.6%	i	i
CCOC(=O)c1ccc(Nc2nc(-c3cccnc3)nc3ccccc23)cc1	?	14.6µM*	i	i
COc1ccc(-c2cc(=O)oc3c4c(ccc23)OCN(Cc2cccc(OC)c2)C4)cc1	nt	nt	?	i
O=C(Nc1ccc(F)cc1)c1cccn1-c1nnc(N2CCCCC2)s1	nt	nt	i	i
N#Cc1nc(N(c2ccccc2)c2ccccc2)nc(-n2cccc2)n1	nt	nt	i	i
N=C1SCC(=O)N1/N=C/c1ccccc1	15.9%	11.8%	6.51µM*	7.31µM*
COc1ccccc1Nc1nc(N)nc(CN2CCN(Cc3ccccc3)CC2)n1	-2.2%	-14.0%	?	i
CCCOc1ccc2c(CC)cc(=O)oc2c1C	-0.1%	5.4%	13µM*	i

Screening results (PubChem BioAssay)
